In PubChem BioAssay (NCATS):
“And” between values parts separate entries of the source, which are not always exact repeats. Equal entries are not always repeated. Inconclusive results are not listed. A number with no mark means an inactive call. The source made the active and inactive calls. The call rests on the fitted dose curve; in most records, active means well fitted inhibition curve with a large enough effect; inconclusive means small, poorly fitted or top-dose-only effect; inactive means flat fitted curve, though single readings scatter.

assay: Primary qHTS for inhibitors of nuclear receptor binding SET domain protein 2 (NSD2) in an isogenic RCH-ACV NSD2 p.E1099K mutant (9B) (AID 1645876); details: RCH-ACV (leukaemia line) NSD2 E1099K (9B) viability, CellTiter-Glo, 72 h; series mostly up to 44.9 µM; activity change, negative = viability loss: at the top concentration; further: nearly all actives have a fitted effect of over 70% in size
On the % scale 0 is the no-effect control and ±100 the full control effect; potency means the concentration at half of the fitted maximal effect.

SMILES | activity change, negative = viability loss | Potency
NCc1ccc(OCCCc2sc(-c3ccc4c(c3)/C(=N/Nc3nc5ccccc5s3)CCC4)nc2C(=O)O)cc1 | -29.1% | –
N[C@H]1C[C@H]1c1ccc(-c2cccc(O)c2)cc1 | -26.1% | –
C[C@@H]1CC[C@H]2C(C)(C)[C@H](O)[C@H](O)C[C@]2(C)[C@@]12Cc1c(O)cc3c(c1O2)CNC3=O | -13.2% | –
O=C(O)C[C@H](O)C[C@H](O)/C=C/c1c(C2CC2)nc2ccccc2c1-c1ccc(F)cc1 | – | 1.83 µM (active) and 1.18 µM (active)
C[C@H]1[C@H](C)CC[C@]2(C(=O)O)CC[C@]3(C)C(=CC[C@@H]4[C@@]5(C)C[C@@H](O)[C@H](O)[C@@](C)(CO)[C@@H]5CC[C@]43C)[C@H]12 | -8.12% | –
CCOC(=O)[C@H](CCc1ccccc1)N[C@@H](C)C(=O)N1C2CCCCC2C[C@H]1C(=O)O (stereo partly drawn) | 1.02% | –
CCCCC(=O)OCC(=O)[C@]1(O)Cc2c(O)c3c(c(O)c2[C@@H](O[C@H]2C[C@H](NC(=O)C(F)(F)F)[C@H](O)[C@H](C)O2)C1)C(=O)c1c(OC)cccc1C3=O | – | 263 nM (active)
CC(=O)O[C@@H]1C[C@]2(C)[C@@]3(CCC4[C@@]5(C)CC[C@H](O[C@@H]6O[C@H](C(=O)O)[C@@H](O)[C@H](O[C@@H]7O[C@H](CO)[C@H](O)[C@H](O)[C@H]7O[C@@H]7O[C@@H](C)[C@H](O)[C@@H](O)[C@H]7O[C@@H]7OC[C@](O)(CO)[C@H]7O)[C@H]6O[C@@H]6O[C@H](CO)[C@H](O)[C@H](O)[C@H]6O)C(C)(C)C5CC[C@]42C)O[C@@H](O)[C@]12C3CC(C)(C)[C@@H](OC(=O)/C=C/c1ccc(O)c(O)c1)[C@@H]2OC(=O)/C=C/c1ccccc1 (stereo partly drawn) | -5.24% [at 9.23 µM] | –
